D2 PAM-1 = Beta-Arrestin HTS for Positive Allosteric Modulators of the Human D2 Dopamine Receptor: Potentiators; D(2) dopamine receptor (Homo sapiens), P14416; DiscoveRx D2 beta-arrestin cells, luminescence, 90 min; 100% = 57 uM dopamine signal; potentiation, % (no concentration beside the values); 0.23% of 360,000 active; AID 624464, 2012; in the data active means potentiation above about 50%; inconclusive means mostly about 30% to 49%
Target sequence (P14416 whole entry, looked up): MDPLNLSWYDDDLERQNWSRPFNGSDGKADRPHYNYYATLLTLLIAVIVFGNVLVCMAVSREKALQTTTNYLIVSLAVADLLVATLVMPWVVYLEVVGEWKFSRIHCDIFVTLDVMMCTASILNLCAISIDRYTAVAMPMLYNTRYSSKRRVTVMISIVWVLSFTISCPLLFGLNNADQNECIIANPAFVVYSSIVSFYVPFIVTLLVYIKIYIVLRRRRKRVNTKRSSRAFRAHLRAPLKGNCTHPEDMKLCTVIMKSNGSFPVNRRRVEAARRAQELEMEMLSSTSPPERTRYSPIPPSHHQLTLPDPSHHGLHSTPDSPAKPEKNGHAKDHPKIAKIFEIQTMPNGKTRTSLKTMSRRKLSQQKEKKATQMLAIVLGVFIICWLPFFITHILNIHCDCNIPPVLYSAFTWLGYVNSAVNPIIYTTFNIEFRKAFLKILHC
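PathHunter D2 cells, attached overnight at 37 deg C, received compound in DMSO plus dopamine at EC20 (50 nM final) for 90 min at 37 deg C. Beta-arrestin recruitment was read as luminescence after 1 h with detection reagent at ambient temperature.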
D2 PAM-2 = HTS Assay for Positive Allosteric Modulators of the Human D2 Dopamine Receptor: Primary Screen for Potentiators | HEK293 T-REx D2, calcium flux, EC20 dopamine potentiation | potentiation, % at 10 µM | 0.34% of 340,000 active | D(2) dopamine receptor (Homo sapiens), P14416;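 active means potentiation over 3 SD above the plate norm, cut at about 30% in these data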
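Calcium flux readout, no-wash dye, 1 read/s. Inducible HEK293 Trex D2 line, overnight 30 C. Compound alone 180 s (agonist flags), then EC20 dopamine, another 180 s to score potentiation.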
Anesthetic bind = qHTS Assay for Identification of Novel General Anesthetics; Ferritin light chain (Equus caballus), P02791; apoferritin/1-aminoanthracene competitive binding, fluorescence; Potency, µM (titrated, usually from 77.5 µM), usual class: inhibitors; 0.074% of 350,000 active; active means well fitted inhibition curve with a large enough effect; inconclusive means small, poorly fitted or top-dose-only effect; inactive means no such curve, though single readings can be large or run the other way; further: nearly all actives have a fitted effect of over 20% in size
Target sequence (P02791 2-175 limits assumed): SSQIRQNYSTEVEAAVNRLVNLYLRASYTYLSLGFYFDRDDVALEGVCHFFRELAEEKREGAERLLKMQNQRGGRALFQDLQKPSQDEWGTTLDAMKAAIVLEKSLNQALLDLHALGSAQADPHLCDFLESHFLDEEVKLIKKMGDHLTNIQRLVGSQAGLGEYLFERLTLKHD
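Probe: 1-aminoanthracene (50% saturated, PBS). Protein: horse-spleen apoferritin, 10 uM. Incubation: 10 min, room temperature. Detection: 380 nm excitation, 535 nm emission. Analysis: normalized response, four-parameter Hill.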
D2 ag-1 = HTS Assay for Allosteric Agonists of the Human D2 Dopamine Receptor: Primary Screen for Agonists; 0.53% of 340,000 active; HEK293 T-REx D2 cells, calcium flux agonist mode; activation, % at 2 µM; AID 485358, 2010;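 active means activation over 3 SD above normal in the single-dose calcium agonist read, cut at about 30% in these data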
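In this primary screen, compounds producing a positive calcium signal within 180 s of addition to tetracycline-induced, force-coupled HEK293 Trex D2 cells are flagged; cells are dye-loaded with a no-wash calcium kit beforehand.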
D2 antag = HTS Assay for Allosteric Antagonists of the Human D2 Dopamine Receptor: Primary Screen for Antagonists; D(2) dopamine receptor (Homo sapiens), P14416; HEK293 TREx D2 cells, calcium flux, dopamine EC80; inhibition, % at 10 µM; 2% of 340,000 active; AID 485344, 2010; in the data active means inhibition above about 30%; inactive means below that, where a call was filed
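Compounds are added to dye-loaded, induced HEK293 T-REx cells coupled to calcium release via D2; after a 3 min kinetic read an EC80 dopamine stimulus is given and fluorescence is recorded for 3 more min.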
D2 ag-2 = Beta-Arrestin HTS for Positive Allosteric Modulators of the Human D2 Dopamine Receptor: Agonists; D(2) dopamine receptor (Homo sapiens), P14416; 0.084% of 360,000 active; DiscoveRx PathHunter D2 beta-arrestin, luminescence, 90 min; 100% = 57 uM dopamine signal; activation, % (test concentration not listed); in the data active means activation above about 40%; inconclusive means between about 15% and that limit
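Agonist mode: compounds alone added to overnight-plated D2 PathHunter cells for 90 min at 37 C, with 57 uM final dopamine (EC100) defining full response. Beta-arrestin recruitment detected by chemiluminescent reagent, read after 1 h at ambient temperature.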
Each line names hits and unclear results; the compound was inactive in the other large screens; ! = not active in a repeat. Shown are actives, neighbours in structure and some others; about 2.5% of the full set was active somewhere.

CCn1cc([N+](=O)[O-])c(C(=O)Nc2ccc3c(c2)OCCO3)n1	D2 antag 69.2
CC(=O)c1ccccc1OCCCOc1cccc2cccnc12	D2 PAM-1 77 (no result: D2 PAM-2, Anesthetic bind, D2 ag-1, D2 antag)
COc1ccc(S(=O)(=O)N(CC(=O)NCc2ccncc2)c2ccc(C)cc2)cc1Br	D2 antag 33
Nc1ccc2nc(CCc3ccccc3)[nH]c2c1	none
CSc1nc(C)c(Oc2ccccc2)c(=O)n1C	Anesthetic bind inconclusive
O=C(c1cnsn1)N1CCC(CO)(Cc2cccc(F)c2)CC1	none
Cc1ccc(S(=O)(=O)N2CCOCC2)cc1C(=O)OC1CCOC1=O (configuration not stated)	D2 antag 40.9 (no result: Anesthetic bind)
Cc1nn(Cc2ccccc2)c(=O)c2nn(-c3ccc(Cl)cc3)c(C)c12	none
N#Cc1ccc(CSc2ccc(S(=O)(=O)N3CCCC3)cn2)cc1	D2 antag 30.0 (no result: Anesthetic bind)
CCc1ccc(NC(=O)CCCN2C(=S)NC(C)(C)CC2C)cc1 (configuration not stated)	none
CCOC(=O)c1cnn(-c2ccccc2)c1-c1ccncc1	none
C=CCc1cc(OC)ccc1OCCOCCN1CCc2ccccc2C1	D2 antag 84
O=Cc1cccn1Cc1ccc(Cl)cc1Cl	Anesthetic bind 14.1µM
O=C(Nc1ncc(S(=O)(=O)c2ccc([N+](=O)[O-])cc2)s1)c1cccc2ccccc12	D2 PAM-1 62.0
Cc1nn(C)c(C)c1CCC(=O)N1CCCC(Nc2ccc(C(C)C)cc2)C1 (configuration not stated)	D2 PAM-2 36
CCOC(=O)C1=C(O)C(=O)N(c2ccccc2)C1c1cccc([N+](=O)[O-])c1 (configuration not stated)	D2 antag 33.0
CC(C)NS(=O)(=O)c1ccc(N2C(=O)c3ccccc3C2=O)cc1	none
CSC1=NSC2=NC(=O)/C(=C\c3cccs3)C(=N)N12	none
N#Cc1cc([N+](=O)[O-])ccc1NCCc1ccccn1	none
NC(=O)C1(N2CCCCC2)CCN(CC(=O)Nc2cc(Cl)ccc2Cl)CC1	D2 antag 43.4
Cn1nc(C(F)(F)F)c(-c2ccc(Br)cc2)c1NC(=O)CSCC(=O)O	none (no result: D2 PAM-2, D2 ag-1, D2 antag)
CC(=O)c1c(N2CCCC2)[nH]c(-c2ccccc2)nc1=S	none
CCOc1cc(C(=O)Nc2cc(=O)n(C)c(=O)n2C)cc(OCC)c1OCC	none
Cc1ccc(O)c(NC(=O)c2noc(C(C)C)c2[N+](=O)[O-])c1	none
COc1cc(/C=C2/C(=N)N3C(SC)=NSC3=NC2=O)ccc1OC(=O)c1ccco1	none
N#Cc1cc(NCC2CCCO2)c([N+](=O)[O-])cc1C#N (configuration not stated)	D2 PAM-1 50.1
COCCCN1C(=O)c2ccc(C(=O)NCc3ccccn3)cc2C1=O	D2 PAM-2 31.5
Cc1csc2nc(=O)c3ccccc3n12	none
Cc1ccc(S(=O)(=O)N2CCOCC2)cc1C(=O)NC1CCCCC1	none
CC(=O)Nc1ccc(NC(=O)C(C)OC(=O)c2ccc(OCc3c(C)noc3C)cc2)cc1 (configuration not stated)	Anesthetic bind inconclusive
COc1ccc(CCN(C)C(=O)CCNS(=O)(=O)c2ccccc2C(F)(F)F)cc1OC	D2 antag 34.7 (no result: Anesthetic bind)
CCCCNC(=O)N(O)C1N(/N=C/c2ccccc2OC)C(=S)SC1(C)C (configuration not stated)	none
COC(=O)/C(=C\c1ccc(O)cc1)c1nc2ccccc2[nH]1	none
O=C(NC1CCN(Cc2ccccc2)CC1)C1COc2ccccc2O1 (configuration not stated)	D2 antag 34
CN(CC(=O)Nc1cccc(F)c1)C(=O)c1cc([N+](=O)[O-])ccc1N1CCCCC1	D2 antag 41.6 (no result: Anesthetic bind)
COc1cccc(OC)c1-c1nn(-c2ncc(C(F)(F)F)cc2Cl)c(=O)o1	D2 antag 38
Cc1ccc(N2C(=O)c3ccccc3NC2C(C)Cc2ccc3c(c2)OCO3)cc1 (configuration not stated)	D2 antag 33.7
COc1cc(/C=C/C(=O)OCC(=O)NC(=O)NC(C)C)ccc1O	none
O=C(CCCC(=O)OCC(=O)c1ccc(Cl)cc1Cl)Nc1cc(C(F)(F)F)ccc1Cl	Anesthetic bind inconclusive
O=C(COc1ccccc1Cl)Nc1cnn(Cc2ccccc2)c1	Anesthetic bind inconclusive
C=C(C)COc1ccc(-c2[nH]ncc2-c2ccc(Br)cc2)c(O)c1	D2 PAM-1 inconclusive, Anesthetic bind inconclusive
COc1ccc(-n2nc([N+](=O)[O-])c(=NCCc3ccccc3)n2O)cc1	D2 PAM-1 131.2, D2 ag-2 inconclusive
COc1ccc2c(c1)CCc1c(C(=O)N3CCCCCC3)noc1-2	Anesthetic bind inconclusive
COC(=O)C(C)Sc1nnc(Cc2cc(=O)[nH]c(=O)[nH]2)n1-c1cc(C)ccc1C (configuration not stated)	none
O=C(CCNC(=O)N1CC(=O)Nc2ccccc21)Nc1ccc(Br)cc1F	D2 antag 55
OC(COc1ccccc1CNCc1cccnc1)CN1CCc2ccccc2C1 (configuration not stated)	none
COc1ccc(-c2cc(C(=O)Nc3ccc4c(c3)OCO4)no2)cc1	D2 PAM-2 31.5!
c1ccc(N2CCN(CC3CCCCC3)CC2)cc1	D2 ag-1 71, D2 antag 68, D2 ag-2 inconclusive
CCCCn1c(N)c(N(CC(C)C)C(=O)c2cccc(OCc3ccccc3)c2)c(=O)[nH]c1=O	D2 PAM-2 30.2 (no result: Anesthetic bind)
Nc1ccc2nc3c(=O)n(CCc4ccccc4)c(=O)[nH]c3nc2c1	D2 ag-1 94.9
c1cncc(-c2nnc3sc(-c4ccco4)nn23)c1	none
COc1ccc2c(c1)C1=NN(/C(C)=C/C(C)=O)C(c3ccc(F)cc3)C1CC2 (configuration not stated)	D2 PAM-1 51
CC(NC(=O)c1cn(C)c2ccc(S(=O)(=O)N3CCCC3)cc2c1=O)c1ccccc1 (configuration not stated)	none

From PubChem BioAssay
